Consider three molecules from the supplement of paper PMC11732987, “Enantioselective OTUD7B fragment discovery through chemoproteomics screening and high-throughput optimisation” (Communications Chemistry, 2025).

Experiment in all cases: log2 ratio of Biotin-Ahx-Ub-VS probe labelling (fragment/DMSO); higher = less target engagement (more negative = stronger competition), active = hit call of the paper (q ≤ 0.05, log2 ratio ≤ -1)
Common to all, as to conditions: compound concentration: 200 uM; treatment time: 3 h

One test has as its target T1, USP42 (UniProt Q9H9J4).
T1 sequence (whole entry): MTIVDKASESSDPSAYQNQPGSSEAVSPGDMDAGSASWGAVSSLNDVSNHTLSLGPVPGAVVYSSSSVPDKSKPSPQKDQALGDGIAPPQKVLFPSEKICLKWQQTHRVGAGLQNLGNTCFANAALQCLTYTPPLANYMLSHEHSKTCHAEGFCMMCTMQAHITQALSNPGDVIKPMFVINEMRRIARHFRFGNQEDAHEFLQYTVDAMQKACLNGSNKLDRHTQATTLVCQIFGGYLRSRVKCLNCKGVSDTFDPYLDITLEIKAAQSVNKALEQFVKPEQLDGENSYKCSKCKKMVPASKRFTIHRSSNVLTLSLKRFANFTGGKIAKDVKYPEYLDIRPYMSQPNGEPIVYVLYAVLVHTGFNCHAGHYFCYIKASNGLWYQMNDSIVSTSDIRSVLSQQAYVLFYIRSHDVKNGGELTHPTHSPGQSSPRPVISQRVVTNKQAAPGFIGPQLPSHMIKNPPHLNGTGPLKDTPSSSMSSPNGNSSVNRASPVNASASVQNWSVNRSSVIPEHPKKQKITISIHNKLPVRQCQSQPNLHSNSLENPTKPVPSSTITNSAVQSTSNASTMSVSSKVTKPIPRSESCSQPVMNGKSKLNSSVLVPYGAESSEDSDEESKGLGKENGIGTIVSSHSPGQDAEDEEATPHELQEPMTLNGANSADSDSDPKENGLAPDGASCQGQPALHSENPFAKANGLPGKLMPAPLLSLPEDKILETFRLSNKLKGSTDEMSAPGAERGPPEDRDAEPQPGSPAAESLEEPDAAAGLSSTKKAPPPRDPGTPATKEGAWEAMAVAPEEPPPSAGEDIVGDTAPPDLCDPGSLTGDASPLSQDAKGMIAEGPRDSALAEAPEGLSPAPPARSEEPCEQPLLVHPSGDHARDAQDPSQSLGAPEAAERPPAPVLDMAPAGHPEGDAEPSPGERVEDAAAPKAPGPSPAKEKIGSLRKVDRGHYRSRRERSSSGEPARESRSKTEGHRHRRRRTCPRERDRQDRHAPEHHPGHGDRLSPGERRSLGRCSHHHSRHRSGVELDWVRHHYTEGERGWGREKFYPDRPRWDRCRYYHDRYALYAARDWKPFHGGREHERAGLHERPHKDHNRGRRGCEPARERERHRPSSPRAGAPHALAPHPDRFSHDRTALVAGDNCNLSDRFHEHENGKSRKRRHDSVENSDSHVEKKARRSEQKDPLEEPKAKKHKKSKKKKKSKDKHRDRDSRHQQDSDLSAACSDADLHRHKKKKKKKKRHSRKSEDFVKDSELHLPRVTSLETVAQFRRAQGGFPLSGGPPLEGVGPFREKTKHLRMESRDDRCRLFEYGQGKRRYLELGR
The essentials:
(§1)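 Labelled DUBs were enriched with NeutrAvidin, digested with LysC and trypsin, and run by diaPASEF LC-MS/MS. The labelling used Biotin-Ahx-Ub-VS at 0.5 µM final for 1 h on HEK293T lysate (495 µg per sample) previously treated in triplicate with fragment at 200 µM or vehicle for 3 h. Values are average log2 fragment/vehicle ratios by unpaired t-test on global-median-normalised Spectronaut quantities of proteins with ≥2 unique peptides.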

In a further test the target is USP46 (UniProt P62068). The essentials: as §1
In the next test the target is T2, USP47 (UniProt Q96K76).
T2 sequence (whole entry): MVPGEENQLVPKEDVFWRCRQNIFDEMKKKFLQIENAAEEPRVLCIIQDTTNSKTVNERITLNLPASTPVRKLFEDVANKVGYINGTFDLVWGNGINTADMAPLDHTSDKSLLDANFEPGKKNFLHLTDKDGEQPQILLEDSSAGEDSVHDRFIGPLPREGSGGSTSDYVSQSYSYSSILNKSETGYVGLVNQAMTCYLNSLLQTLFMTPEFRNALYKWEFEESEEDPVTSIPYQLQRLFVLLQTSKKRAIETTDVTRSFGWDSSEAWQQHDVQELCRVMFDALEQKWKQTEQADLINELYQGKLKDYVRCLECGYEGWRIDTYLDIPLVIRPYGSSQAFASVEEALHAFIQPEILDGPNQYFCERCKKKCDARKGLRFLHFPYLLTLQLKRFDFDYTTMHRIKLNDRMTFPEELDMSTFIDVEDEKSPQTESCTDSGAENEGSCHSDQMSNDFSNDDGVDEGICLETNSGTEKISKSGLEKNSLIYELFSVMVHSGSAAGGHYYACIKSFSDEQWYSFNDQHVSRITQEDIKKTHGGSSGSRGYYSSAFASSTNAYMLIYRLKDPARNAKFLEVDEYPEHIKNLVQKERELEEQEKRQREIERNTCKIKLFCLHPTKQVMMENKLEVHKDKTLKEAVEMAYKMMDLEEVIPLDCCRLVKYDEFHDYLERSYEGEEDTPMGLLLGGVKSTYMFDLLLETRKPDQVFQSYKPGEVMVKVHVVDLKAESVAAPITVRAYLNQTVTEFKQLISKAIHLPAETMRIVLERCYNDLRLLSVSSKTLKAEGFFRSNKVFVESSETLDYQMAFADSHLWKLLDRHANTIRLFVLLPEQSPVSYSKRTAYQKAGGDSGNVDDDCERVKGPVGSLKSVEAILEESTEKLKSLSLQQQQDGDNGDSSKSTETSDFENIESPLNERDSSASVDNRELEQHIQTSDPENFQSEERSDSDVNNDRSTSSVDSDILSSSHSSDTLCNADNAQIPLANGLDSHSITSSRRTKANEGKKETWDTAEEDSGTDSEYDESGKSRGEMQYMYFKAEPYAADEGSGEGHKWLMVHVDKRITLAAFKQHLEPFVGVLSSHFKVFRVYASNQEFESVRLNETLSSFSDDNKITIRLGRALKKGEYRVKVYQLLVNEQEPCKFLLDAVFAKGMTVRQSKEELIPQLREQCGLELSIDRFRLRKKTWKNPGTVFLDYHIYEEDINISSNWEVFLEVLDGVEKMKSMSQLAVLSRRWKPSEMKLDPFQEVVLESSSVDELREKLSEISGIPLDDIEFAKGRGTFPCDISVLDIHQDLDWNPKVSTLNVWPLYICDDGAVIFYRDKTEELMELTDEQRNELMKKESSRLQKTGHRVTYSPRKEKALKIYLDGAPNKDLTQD
The gist of the method: as §1

For a further test, the target named is T3, USP48 (UniProt Q86UV5).
T3 sequence (whole entry): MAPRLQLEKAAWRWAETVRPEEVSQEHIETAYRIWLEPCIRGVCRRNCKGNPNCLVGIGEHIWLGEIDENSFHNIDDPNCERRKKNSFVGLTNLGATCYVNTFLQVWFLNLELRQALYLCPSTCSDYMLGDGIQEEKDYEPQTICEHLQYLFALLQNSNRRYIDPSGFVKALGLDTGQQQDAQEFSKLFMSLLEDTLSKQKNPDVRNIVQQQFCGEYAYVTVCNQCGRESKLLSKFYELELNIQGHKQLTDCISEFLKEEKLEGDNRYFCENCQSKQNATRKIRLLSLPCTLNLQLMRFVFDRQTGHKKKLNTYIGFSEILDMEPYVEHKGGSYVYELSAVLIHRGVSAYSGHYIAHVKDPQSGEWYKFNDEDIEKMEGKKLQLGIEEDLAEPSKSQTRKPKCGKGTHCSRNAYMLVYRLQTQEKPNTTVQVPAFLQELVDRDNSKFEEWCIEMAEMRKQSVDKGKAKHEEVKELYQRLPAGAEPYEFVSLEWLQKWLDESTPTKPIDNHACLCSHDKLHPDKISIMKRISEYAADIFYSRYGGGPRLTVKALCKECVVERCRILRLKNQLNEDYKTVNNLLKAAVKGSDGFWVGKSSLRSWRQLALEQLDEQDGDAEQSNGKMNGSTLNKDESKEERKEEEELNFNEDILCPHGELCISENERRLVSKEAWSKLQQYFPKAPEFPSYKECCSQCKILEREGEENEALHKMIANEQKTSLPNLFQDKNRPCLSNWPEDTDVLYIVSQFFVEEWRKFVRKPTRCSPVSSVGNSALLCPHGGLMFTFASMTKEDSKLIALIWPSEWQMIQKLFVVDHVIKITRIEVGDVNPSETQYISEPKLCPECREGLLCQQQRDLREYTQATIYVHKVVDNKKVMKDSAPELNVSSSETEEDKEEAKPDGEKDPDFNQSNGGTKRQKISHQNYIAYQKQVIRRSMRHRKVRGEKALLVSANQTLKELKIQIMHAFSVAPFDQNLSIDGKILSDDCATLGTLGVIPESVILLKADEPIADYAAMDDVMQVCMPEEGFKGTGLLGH
The essentials:
as §1

For another test, the target named is T4, USP5 (UniProt P45974).
T4 sequence (whole entry): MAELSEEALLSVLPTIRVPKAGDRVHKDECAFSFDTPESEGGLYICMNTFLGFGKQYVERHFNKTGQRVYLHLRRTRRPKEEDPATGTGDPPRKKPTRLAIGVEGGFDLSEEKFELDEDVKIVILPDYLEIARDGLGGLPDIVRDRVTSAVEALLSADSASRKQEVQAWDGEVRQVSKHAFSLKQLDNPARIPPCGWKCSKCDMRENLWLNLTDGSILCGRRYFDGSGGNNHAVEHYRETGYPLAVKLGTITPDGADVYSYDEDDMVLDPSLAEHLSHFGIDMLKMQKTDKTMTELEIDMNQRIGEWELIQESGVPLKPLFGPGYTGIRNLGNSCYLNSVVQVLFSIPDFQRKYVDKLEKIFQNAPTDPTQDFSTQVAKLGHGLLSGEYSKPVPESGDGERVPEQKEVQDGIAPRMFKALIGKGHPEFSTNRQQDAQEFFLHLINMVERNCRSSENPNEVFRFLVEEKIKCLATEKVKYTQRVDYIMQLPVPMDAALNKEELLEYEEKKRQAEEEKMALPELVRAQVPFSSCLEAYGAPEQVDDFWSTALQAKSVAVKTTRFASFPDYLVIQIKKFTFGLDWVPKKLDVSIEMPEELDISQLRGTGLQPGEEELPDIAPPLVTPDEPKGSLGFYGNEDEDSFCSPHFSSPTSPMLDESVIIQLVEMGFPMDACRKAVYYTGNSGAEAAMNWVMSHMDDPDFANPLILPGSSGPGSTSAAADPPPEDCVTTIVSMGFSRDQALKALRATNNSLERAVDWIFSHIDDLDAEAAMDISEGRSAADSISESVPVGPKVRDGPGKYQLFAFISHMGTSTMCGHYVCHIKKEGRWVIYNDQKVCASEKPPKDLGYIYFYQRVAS
The essentials:
as §1

A further test deals with USP54 (UniProt Q70EL1). The essentials: as §1
Another test has as its target USP7 (UniProt Q93009). The essentials: as §1
The target in the next test is T5, USP8 (UniProt P40818).
T5 sequence (whole entry): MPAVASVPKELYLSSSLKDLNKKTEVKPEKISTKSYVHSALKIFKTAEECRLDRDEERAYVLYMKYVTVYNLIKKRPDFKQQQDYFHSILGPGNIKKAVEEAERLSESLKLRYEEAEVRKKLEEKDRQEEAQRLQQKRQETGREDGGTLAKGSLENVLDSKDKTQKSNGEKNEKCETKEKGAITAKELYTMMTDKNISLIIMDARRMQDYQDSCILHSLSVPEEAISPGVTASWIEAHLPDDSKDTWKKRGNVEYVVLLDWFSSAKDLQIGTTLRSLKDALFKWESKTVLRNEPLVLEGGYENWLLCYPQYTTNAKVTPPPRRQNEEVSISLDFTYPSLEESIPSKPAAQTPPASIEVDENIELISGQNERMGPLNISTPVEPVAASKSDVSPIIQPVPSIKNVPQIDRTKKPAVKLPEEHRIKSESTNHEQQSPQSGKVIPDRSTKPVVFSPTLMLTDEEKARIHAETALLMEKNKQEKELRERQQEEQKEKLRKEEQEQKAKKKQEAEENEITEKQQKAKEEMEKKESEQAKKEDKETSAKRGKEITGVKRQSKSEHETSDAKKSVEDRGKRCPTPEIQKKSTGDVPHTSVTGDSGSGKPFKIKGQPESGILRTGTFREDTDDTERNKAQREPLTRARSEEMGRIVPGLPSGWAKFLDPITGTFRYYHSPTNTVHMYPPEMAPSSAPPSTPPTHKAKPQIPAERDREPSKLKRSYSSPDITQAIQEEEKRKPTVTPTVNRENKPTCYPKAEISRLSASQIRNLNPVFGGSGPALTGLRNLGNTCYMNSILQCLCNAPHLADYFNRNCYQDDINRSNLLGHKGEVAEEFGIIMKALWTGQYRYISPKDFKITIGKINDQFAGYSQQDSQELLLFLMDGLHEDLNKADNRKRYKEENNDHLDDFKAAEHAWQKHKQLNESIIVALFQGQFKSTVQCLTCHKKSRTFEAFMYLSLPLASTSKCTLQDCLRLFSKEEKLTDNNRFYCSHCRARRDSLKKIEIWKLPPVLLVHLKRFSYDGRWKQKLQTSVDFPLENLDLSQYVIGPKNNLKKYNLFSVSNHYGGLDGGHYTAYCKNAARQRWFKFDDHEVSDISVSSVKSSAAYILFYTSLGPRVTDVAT
The gist of the method: as §1

Another test addresses USP9X (UniProt Q93008). The essentials: as §1
The next test concerns the target UniProt O00487. The essentials:
as §1

Molecules are shown by their SMILES. A number with no mark means an inactive call.

USP9X, sequence (Q93008 whole entry): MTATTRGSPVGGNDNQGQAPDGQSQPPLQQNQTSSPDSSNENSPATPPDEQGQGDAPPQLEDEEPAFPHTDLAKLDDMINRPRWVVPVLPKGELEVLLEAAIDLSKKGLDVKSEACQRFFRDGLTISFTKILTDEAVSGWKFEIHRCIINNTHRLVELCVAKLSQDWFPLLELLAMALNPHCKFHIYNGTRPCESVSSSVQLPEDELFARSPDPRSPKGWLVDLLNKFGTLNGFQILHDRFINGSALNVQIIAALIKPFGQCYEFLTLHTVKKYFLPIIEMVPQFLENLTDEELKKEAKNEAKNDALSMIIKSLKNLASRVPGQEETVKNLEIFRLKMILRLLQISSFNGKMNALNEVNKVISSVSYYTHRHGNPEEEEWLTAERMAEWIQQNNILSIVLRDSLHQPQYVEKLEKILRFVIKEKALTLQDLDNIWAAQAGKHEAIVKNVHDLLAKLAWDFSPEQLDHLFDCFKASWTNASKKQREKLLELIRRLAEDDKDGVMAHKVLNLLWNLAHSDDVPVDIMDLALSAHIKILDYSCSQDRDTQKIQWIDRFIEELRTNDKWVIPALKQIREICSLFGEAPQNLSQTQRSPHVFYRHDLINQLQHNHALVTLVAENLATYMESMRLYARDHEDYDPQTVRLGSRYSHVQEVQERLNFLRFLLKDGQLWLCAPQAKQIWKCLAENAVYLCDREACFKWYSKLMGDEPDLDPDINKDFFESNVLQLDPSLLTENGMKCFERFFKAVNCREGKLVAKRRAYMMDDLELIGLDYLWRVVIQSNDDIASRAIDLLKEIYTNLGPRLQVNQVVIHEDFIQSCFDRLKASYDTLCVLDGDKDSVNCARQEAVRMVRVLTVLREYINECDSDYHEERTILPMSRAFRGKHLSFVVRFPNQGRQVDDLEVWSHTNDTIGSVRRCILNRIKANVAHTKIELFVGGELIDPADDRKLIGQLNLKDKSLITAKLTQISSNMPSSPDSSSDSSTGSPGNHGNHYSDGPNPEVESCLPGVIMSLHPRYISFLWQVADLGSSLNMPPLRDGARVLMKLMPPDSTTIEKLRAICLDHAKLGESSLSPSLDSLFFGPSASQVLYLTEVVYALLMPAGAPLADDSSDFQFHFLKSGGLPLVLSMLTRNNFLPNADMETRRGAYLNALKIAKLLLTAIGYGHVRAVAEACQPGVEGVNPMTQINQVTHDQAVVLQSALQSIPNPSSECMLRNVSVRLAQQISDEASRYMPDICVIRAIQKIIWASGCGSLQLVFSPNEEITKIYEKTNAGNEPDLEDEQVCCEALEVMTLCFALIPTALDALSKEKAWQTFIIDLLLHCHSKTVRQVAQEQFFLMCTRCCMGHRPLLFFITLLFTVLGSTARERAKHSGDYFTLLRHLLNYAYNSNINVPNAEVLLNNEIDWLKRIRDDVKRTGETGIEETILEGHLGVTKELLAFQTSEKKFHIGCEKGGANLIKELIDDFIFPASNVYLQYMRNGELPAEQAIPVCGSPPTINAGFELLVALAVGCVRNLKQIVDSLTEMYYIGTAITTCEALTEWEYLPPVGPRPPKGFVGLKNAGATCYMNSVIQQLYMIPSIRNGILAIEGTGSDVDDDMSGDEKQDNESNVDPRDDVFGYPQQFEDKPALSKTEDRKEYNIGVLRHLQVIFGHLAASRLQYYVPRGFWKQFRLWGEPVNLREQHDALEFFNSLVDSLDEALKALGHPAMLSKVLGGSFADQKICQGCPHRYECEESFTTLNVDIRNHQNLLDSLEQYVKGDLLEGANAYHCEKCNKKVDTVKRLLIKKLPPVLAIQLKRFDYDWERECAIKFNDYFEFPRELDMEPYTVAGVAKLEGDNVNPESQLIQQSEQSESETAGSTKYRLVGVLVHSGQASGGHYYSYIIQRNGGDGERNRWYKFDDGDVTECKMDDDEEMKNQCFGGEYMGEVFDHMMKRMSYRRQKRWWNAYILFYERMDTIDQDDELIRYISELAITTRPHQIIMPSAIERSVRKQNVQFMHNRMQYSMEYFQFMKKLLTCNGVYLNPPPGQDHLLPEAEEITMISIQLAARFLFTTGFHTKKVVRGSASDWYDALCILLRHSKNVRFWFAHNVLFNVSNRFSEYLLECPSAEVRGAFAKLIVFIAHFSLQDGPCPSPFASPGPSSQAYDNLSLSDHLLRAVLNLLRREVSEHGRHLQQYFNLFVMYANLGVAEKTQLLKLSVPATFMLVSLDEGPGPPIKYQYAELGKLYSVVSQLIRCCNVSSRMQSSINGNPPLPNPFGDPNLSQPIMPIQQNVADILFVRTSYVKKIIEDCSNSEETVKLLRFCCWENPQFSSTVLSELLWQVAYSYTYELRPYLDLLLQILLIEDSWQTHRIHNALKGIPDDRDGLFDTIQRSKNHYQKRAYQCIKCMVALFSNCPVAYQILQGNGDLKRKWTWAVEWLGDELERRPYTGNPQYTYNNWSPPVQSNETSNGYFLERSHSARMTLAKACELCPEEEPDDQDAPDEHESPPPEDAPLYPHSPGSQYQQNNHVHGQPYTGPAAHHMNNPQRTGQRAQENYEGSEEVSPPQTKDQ
USP46, sequence (P62068 whole entry): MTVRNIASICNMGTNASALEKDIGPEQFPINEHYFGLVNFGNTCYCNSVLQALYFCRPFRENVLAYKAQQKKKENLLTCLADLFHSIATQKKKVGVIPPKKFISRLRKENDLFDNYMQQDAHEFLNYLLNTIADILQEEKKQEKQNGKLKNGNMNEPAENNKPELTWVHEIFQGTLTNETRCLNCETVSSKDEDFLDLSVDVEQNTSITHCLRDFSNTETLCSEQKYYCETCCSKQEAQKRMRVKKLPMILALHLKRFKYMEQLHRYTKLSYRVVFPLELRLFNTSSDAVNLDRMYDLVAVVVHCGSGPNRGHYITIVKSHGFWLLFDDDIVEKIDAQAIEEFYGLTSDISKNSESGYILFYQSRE
USP54, sequence (Q70EL1 whole entry): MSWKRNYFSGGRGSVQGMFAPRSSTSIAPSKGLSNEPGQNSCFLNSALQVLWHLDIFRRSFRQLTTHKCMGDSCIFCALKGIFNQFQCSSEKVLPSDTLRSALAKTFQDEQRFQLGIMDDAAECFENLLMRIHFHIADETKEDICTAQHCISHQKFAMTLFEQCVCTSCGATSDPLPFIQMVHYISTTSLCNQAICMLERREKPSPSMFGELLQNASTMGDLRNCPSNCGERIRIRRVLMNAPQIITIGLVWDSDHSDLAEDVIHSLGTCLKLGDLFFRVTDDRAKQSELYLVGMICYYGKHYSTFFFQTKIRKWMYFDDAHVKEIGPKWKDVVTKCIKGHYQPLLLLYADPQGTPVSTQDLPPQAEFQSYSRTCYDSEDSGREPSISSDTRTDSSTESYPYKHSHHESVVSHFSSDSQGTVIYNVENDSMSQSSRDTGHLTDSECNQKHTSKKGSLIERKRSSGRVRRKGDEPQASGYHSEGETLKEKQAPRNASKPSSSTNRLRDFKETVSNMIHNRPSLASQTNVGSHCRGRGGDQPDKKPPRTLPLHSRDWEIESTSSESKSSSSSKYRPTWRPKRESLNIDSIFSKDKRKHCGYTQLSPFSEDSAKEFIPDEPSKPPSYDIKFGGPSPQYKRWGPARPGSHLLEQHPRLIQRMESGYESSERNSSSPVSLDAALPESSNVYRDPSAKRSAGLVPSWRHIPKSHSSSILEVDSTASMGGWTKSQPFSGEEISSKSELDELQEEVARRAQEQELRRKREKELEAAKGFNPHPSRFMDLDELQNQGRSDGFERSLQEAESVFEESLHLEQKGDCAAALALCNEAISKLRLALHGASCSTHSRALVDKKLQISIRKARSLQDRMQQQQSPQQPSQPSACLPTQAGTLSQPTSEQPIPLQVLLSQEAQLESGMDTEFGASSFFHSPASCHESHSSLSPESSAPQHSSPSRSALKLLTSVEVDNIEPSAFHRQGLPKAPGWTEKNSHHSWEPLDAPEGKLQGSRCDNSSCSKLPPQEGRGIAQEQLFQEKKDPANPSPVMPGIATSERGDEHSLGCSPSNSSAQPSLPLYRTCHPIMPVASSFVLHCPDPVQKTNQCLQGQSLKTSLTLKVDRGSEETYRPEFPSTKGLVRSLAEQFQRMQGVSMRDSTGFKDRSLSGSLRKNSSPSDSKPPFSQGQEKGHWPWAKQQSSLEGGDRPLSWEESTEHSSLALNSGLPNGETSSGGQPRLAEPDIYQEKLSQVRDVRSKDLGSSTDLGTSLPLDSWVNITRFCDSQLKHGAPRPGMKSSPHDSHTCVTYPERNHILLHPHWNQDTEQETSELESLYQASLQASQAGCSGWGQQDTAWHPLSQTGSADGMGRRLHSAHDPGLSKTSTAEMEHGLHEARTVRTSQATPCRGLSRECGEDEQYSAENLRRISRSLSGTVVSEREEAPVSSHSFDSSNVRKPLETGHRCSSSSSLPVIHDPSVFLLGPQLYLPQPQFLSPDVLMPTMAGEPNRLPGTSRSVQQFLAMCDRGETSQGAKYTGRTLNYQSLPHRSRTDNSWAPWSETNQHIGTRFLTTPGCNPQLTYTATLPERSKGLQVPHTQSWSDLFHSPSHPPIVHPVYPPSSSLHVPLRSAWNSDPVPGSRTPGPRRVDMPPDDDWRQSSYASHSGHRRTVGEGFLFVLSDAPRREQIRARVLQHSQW
UniProt O00487, sequence (O00487 whole entry): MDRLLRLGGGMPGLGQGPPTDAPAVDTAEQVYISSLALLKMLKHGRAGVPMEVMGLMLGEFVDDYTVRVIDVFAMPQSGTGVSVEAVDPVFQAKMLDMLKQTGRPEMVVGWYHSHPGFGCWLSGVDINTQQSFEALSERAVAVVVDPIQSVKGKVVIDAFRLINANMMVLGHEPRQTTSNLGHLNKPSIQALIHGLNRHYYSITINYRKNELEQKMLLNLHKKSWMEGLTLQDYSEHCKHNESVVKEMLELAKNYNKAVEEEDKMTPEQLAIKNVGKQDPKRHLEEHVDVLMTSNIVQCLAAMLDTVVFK

Regarding `O=C(CCl)Nc1ccc2c(c1)OC(F)(F)O2`, the “log2 ratio of Biotin-Ahx-Ub-VS probe labelling” value (shortened to “log2 ratio”) in the test with USP42 is -0.384; in the test with USP46 it was -0.0942; with USP47, -1.16 (active); with USP48 it was -0.476; with USP5, 0.218; with USP54, 0.684. Besides, the “log2 ratio” value with USP7 was -0.296; with USP8, -0.29; in the test with USP9X, -0.301; with UniProt O00487, 0.0325.
In the case of `Cl.O=C(CCl)N1CCCC(c2ncc[nH]2)C1` (stereo not given), the “log2 ratio” value in the test with USP42 was -0.153; in the test with USP46, 0.183; with USP47, -0.357; with USP48 it was -0.331; with USP5, 0.191; with USP54, 0.506. Besides, the “log2 ratio” value with USP7 was -0.273; with USP8, -0.0352; with USP9X it was -0.121; in the test with UniProt O00487 it was -0.0974.
`O=C(CCl)NCCc1cccc2ccccc12`: the “log2 ratio” value is 0.608 with USP42; -0.0148 with USP46; 0.102 with USP47; -0.131 in the test with USP48; 0.258 with USP5; -0.0844 with USP54. The “log2 ratio” value is -0.217 with USP7, -0.118 with USP8, 0.0346 in the test with USP9X and 0.00956 in the test with UniProt O00487.
